# Measurements published in article PMC5540273 (PLoS ONE, 2017).
# Experiments:
# Conditions in all cases: concentration: 1 μM, replicates: in singlicate; n = 1
# ACVR2A = test system: ACVR2A
# ACVR2B = test system: ACVR2B
# ACVRL1 = test system: ACVRL1
# ADCK3 = test system: T1, ADCK3
# T1 construct: gene CABC1
# ADCK4 = test system: ADCK4
# AKT1 = test system: AKT1
# AKT2 = test system: AKT2
# AKT3 = test system: AKT3
# ALK = test system: ALK
# AMPK-alpha1 = test system: T2, AMPK-alpha1
# T2 construct: gene PRKAA1
# AMPK-alpha2 = test system: T3, AMPK-alpha2
# T3 construct: gene PRKAA2
# ANKK1 = test system: ANKK1
# ARK5 = test system: T4, ARK5
# T4 construct: gene NUAK1
# ASK1 = test system: T5, ASK1
# T5 construct: gene MAP3K5
# ASK2 = test system: T6, ASK2
# T6 construct: gene MAP3K6
# AURKA = test system: AURKA
# AURKB = test system: AURKB
# AURKC = test system: AURKC
# AXL = test system: AXL
# BIKE = test system: T7, BIKE
# T7 construct: gene BMP2K
# 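Note: KINOMEscan kinase panel screen.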
Compound,%Inh (ACVR2A),%Inh (ACVR2B),%Inh (ACVRL1),%Inh (ADCK3),%Inh (ADCK4),%Inh (AKT1),%Inh (AKT2),%Inh (AKT3),%Inh (ALK),%Inh (AMPK-alpha1),%Inh (AMPK-alpha2),%Inh (ANKK1),%Inh (ARK5),%Inh (ASK1),%Inh (ASK2),%Inh (AURKA),%Inh (AURKB),%Inh (AURKC),%Inh (AXL),%Inh (BIKE)
CCCCCc1nc2c(N)ncnc2n1CCCCC [SKF-97255],0%,0%,13%,1%,0%,0%,0%,0%,0%,3%,11%,0%,0%,0%,0%,10%,37%,0%,0%,0%
COc1ccc(Nc2nccc(N3CCC(NC(=O)Nc4cc(C)ccc4C)C3)n2)cc1 (stereo not drawn) [GSK1379741],0%,0%,0%,0%,32%,0%,10%,0%,25%,0%,0%,0%,11%,12%,0%,15%,37%,46%,0%,0%
NCC(NC(=O)c1cc(-c2cn[nH]c2)c(-c2ccnc3[nH]ccc23)s1)c1ccccc1.O=C(O)C(F)(F)F.O=C(O)C(F)(F)F (stereo not drawn) [GSK1325775],15%,0%,0%,52%,58%,66%,23%,83%,38%,17%,24%,0%,52%,11%,23%,95.6%,83%,82%,45%,99.7%
c1ccc(-c2n[nH]cc2-c2ccnc3ccccc23)nc1 [GW271431],2%,75%,0%,20%,24%,0%,2%,0%,19%,19%,11%,22%,5%,0%,0%,12%,20%,10%,11%,24%
Fc1ccc(-c2ncn(CCCN3CCOCC3)c2-c2ccccn2)cc1 [SB-211742],0%,19%,0%,3%,6%,15%,4%,0%,19%,10%,0%,0%,0%,10%,0%,0%,0%,0%,6%,23%
O=c1cc(N2CCOCC2)nc2n(Cc3cccc(C(F)(F)F)c3)ccn12 [GSK2297543],0%,0%,0%,21%,16%,0%,0%,15%,0%,4%,0%,5%,0%,0%,0%,13%,0%,4%,18%,18%
CCc1nc(-c2cccc(C)c2)c(-c2ccnc(NCc3ccccc3)c2)s1,11%,0%,0%,15%,0%,4%,22%,0%,0%,3%,5%,0%,15%,0%,0%,0%,14%,0%,0%,0%
CN(C(=O)c1ccc(-c2cc(-c3c[nH]nc3-c3ccccn3)ccn2)cc1)C1CCOCC1 [GW810083],0%,2%,0%,1%,24%,0%,0%,0%,17%,0%,0%,0%,15%,44%,0%,0%,0%,7%,48%,20%
O=C(NCCNc1ccnc(Nc2ccc(F)cc2)n1)Nc1ccccc1F [GSK1379880],0%,0%,0%,0%,19%,0%,0%,0%,25%,0%,0%,0%,21%,1%,0%,11%,32%,6%,0%,0%
Cc1cccc(Cn2ccn3c(=O)cc(N4CCOCC4)nc23)c1 [GSK2297542],0%,4%,6%,27%,44%,0%,4%,0%,36%,1%,12%,19%,12%,0%,6%,15%,0%,18%,5%,15%
COCCNC(=O)c1ccc(-c2cc(C(=O)NC3CC3)cc(F)c2C)cc1 [GW868318],12%,0%,9%,14%,0%,0%,15%,26%,51%,20%,0%,11%,0%,5%,26%,27%,33%,0%,0%,7%
Cc1c(Cn2c(C)nn3c(=O)cc(N4CCOC(C)C4)nc23)cccc1C(F)(F)F (stereo not drawn) [GSK2344444],22%,0%,5%,3%,0%,0%,6%,0%,0%,0%,0%,0%,10%,1%,8%,0%,0%,8%,0%,16%
Cc1nnc(-c2ccc(C)c(-c3ccc(C(=O)Nc4ccc(NS(C)(=O)=O)cc4)cc3)c2)o1 [GW702865],0%,0%,0%,20%,14%,0%,12%,0%,6%,17%,1%,14%,0%,0%,0%,30%,8%,3%,1%,7%
NS(=O)(=O)c1cccc(-c2ccc3ncc(N4CCOCC4)nc3c2)c1 [GSK1535721],0%,0%,0%,28%,9%,0%,4%,0%,6%,1%,12%,15%,0%,0%,0%,19%,0%,0%,2%,0%
COc1cc2c(cc1OC[C@@H](O)CO)ncc1c3ccc(C#N)cc3[nH]c21,0%,1%,0%,0%,0%,0%,0%,0%,15%,0%,0%,73%,0%,0%,0%,6%,52%,0%,17%,96.2%
